Where “and” joins values, the source holds several entries; their conditions need not be identical. Equal values may be shown once. Records with an inconclusive call do not appear. Where a call stands in place of a potency, no number is given. Calls of active or inactive are those of the source. Unless noted, calls come from the whole dose curve; as a rule, active = well fitted curve in the direction sought with a large enough effect in the repeat runs; inconclusive = weak or mixed curves; inactive = no such curve, though single readings can be large; an effect the other way counts as inactive or inconclusive.

Test system in the first assay: not listed separately
Kind of assay: qHTS assay to identify small molecule antagonists of the retinoid-related orphan receptor gamma (ROR-gamma) signaling pathway - cell viability counter screen (AID 1159520). Note: nearly all actives have a fitted effect of over 50% in size. To be noted: Tet-on RORgamma CHO cells viability, ATP luminescence, 16 h; series mostly up to 92.4 µM. The procedure, abridged:
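Cytotoxicity was read from cellular ATP (CellTiter-Glo luminescence) after 16 hr at 37 C with 1 uM doxycycline induction. The inducer was added 2 hr after compound transfer to Tet-on ROR gamma CHO cells.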
(Quantitative high-throughput screening tests each substance at several concentrations.)
As for `COCN(COC)c1nc(N(COC)COC)nc(N(COC)COC)n1`, the Potency entry is “inactive”.

Turning to `CC(=O)CC(=O)N(C)C`, the Potency entry was “inactive”.

As for `Cc1cc(C)c(O)c(C)c1`, the Potency entry was “inactive”.

In the case of `Cc1ccc([N+](=O)[O-])cc1N`, the Potency entry was “inactive”.

As for `CC(=O)OC[C@H]1O[C@@](COC(C)=O)(O[C@H]2O[C@H](COC(C)=O)[C@@H](OC(C)=O)[C@H](OC(C)=O)[C@H]2OC(C)=O)[C@@H](OC(C)=O)[C@@H]1OC(C)=O`, the Potency result is “inactive”.

Consider `Oc1ccc(Cc2ccccc2O)cc1`, for which the Potency result is “inactive”.

For the compound `CC(O)CNCC(C)O` (centres undefined), the Potency entry was “inactive”.

For the compound `Cc1ccccc1C=O`, the Potency result was “inactive”.

In the case of `Cc1ccc(C)c(S(=O)(=O)O)c1`, the Potency entry is “inactive”.

As for `NC(=O)NC(N)=O`, the Potency result was “inactive”.

For the compound `NC(=O)c1ncn([C@@H]2O[C@H](CO)[C@@H](O)[C@H]2O)n1`, the Potency result is “inactive”.

Regarding `CCCN(CCC)C(=O)SCC`, the Potency result is “inactive”.

For the compound `Cc1cc(CC(=O)O)n(C)c1C(=O)c1ccc(Cl)cc1`, the Potency entry is “inactive”.

Turning to `CC/C(C)=N/O`, the Potency result is “inactive”.

Turning to `O=C(O)Cc1c[nH]c2ccccc12`, the Potency entry is “inactive”.

As for `OCCOCCOCCOCCOCCO`, the Potency entry was “inactive”.

Turning to `Cc1ccc(C(C)C)cc1`, the Potency entry was “inactive”.

Turning to `CC(C)=CCC/C(C)=C/C=O`, the Potency result was “inactive”.

As for `CC(=O)OC/C=C(\C)CCC=C(C)C`, the Potency entry was “inactive”.

Regarding `CCN(CC)CCNC(=O)c1ccc(N)cc1`, the Potency result is “inactive”.

Take `O=C(c1ccccc1)c1ccc(O)c(O)c1O`: the Potency entry is “inactive”.

Turning to `CCCCC(=O)O`, the Potency result is “inactive”.

With `C=C1C[C@]23C[C@@]1(O)CC[C@H]2[C@@]12C=C[C@H](O)[C@@](C)(C(=O)O1)[C@H]2[C@@H]3C(=O)O`, the Potency entry was “inactive”.

Turning to `CC(=O)C(C)C`, the Potency result was “inactive”.

In the case of `CO[Si](CCCNCCN)(OC)OC`, the Potency result is “inactive”.

Consider `CCn1cc(C(=O)O)c(=O)c2cc3c(cc21)OCO3`, for which the Potency result was “inactive”.

For the compound `CC(C)c1ccc(C(C)C)cc1`, the Potency entry was “inactive”.

Consider `CCCOCC(C)O` (centres undefined), for which the Potency entry was “inactive”.

Turning to `CCCCCCCC(=O)O`, the Potency entry was “inactive”.

On to `C=C(C)CC(C)(C)C`, for which the Potency entry is “inactive”.

Consider `Nc1cccc(N)n1`, for which the Potency entry is “inactive”.

As for `NC(N)=S`, the Potency entry was “inactive”.

Consider `Cc1ccc(Cl)cc1`, for which the Potency result was “inactive”.

For the compound `OCc1ccc(Cl)cc1Cl`, the Potency entry was “inactive”.

On to `CCOC(=O)c1ccc(O)cc1`, for which the Potency entry is “inactive”.

With `CCOC(=O)CC(=O)OCC`, the Potency entry is “inactive”.

For the compound `OCC(O)CS` (centres undefined), the Potency result was “inactive”.

As to `OCC(CO)(CO)CO`, the Potency result is “inactive”.

For another assay, the target named is Nuclear receptor ROR-gamma (Homo sapiens) (UniProt P51449). Kind of assay: qHTS assay to identify small molecule antagonists of the retinoid-related orphan receptor gamma (ROR-gamma) signaling pathway (AID 1159521; note: nearly all actives have a fitted effect of over 50% in size; note: potency is the fitted concentration of half-maximal effect). Conditions: Tet-on RORgamma CHO cells, RORE-luciferase, 16 h; series mostly up to 92.4 µM. The procedure, abridged: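 Readout: ONE-Glo luciferase luminescence, 30 min at room temperature. System: Tet-on RORγ CHO, RORE-LUC. Sequence: compound 2 h, doxycycline 1 uM final, 16 h at 37 C.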
Turning to `COCN(COC)c1nc(N(COC)COC)nc(N(COC)COC)n1`, the Potency entry is “inactive”.

Turning to `CC(=O)CC(=O)N(C)C`, the Potency entry was “inactive”.

With `Cc1cc(C)c(O)c(C)c1`, the Potency entry was “inactive”.

Regarding `Cc1ccc([N+](=O)[O-])cc1N`, the Potency entry is “inactive”.

For `CC(=O)OC[C@H]1O[C@@](COC(C)=O)(O[C@H]2O[C@H](COC(C)=O)[C@@H](OC(C)=O)[C@H](OC(C)=O)[C@H]2OC(C)=O)[C@@H](OC(C)=O)[C@@H]1OC(C)=O`, the Potency entry is “inactive”.

Regarding `Oc1ccc(Cc2ccccc2O)cc1`, the Potency entry is “inactive”.

As to `CC(O)CNCC(C)O` (centres undefined), the Potency entry was “inactive”.

In the case of `Cc1ccccc1C=O`, the Potency result was “inactive”.

`Cc1ccc(C)c(S(=O)(=O)O)c1`: the Potency result was “inactive”.

On to `NC(=O)NC(N)=O`, for which the Potency result was “inactive”.

In the case of `NC(=O)c1ncn([C@@H]2O[C@H](CO)[C@@H](O)[C@H]2O)n1`, the Potency is 4.56 µM (active) and 3.76 µM (active).

In the case of `CCCN(CCC)C(=O)SCC`, the Potency result is “inactive”.

As to `Cc1cc(CC(=O)O)n(C)c1C(=O)c1ccc(Cl)cc1`, the Potency result is “inactive”.

For `CC/C(C)=N/O`, the Potency result is “inactive”.

As for `O=C(O)Cc1c[nH]c2ccccc12`, the Potency result is “inactive”.

With `OCCOCCOCCOCCOCCO`, the Potency result was “inactive”.

Regarding `Cc1ccc(C(C)C)cc1`, the Potency entry is “inactive”.

For `CC(C)=CCC/C(C)=C/C=O`, the Potency entry is “inactive”.

Turning to `CC(=O)OC/C=C(\C)CCC=C(C)C`, the Potency result is “inactive”.

For the compound `CCN(CC)CCNC(=O)c1ccc(N)cc1`, the Potency result is “inactive”.

For the compound `O=C(c1ccccc1)c1ccc(O)c(O)c1O`, the Potency entry is “inactive”.

On to `CCCCC(=O)O`, for which the Potency entry was “inactive”.

Consider `C=C1C[C@]23C[C@@]1(O)CC[C@H]2[C@@]12C=C[C@H](O)[C@@](C)(C(=O)O1)[C@H]2[C@@H]3C(=O)O`, for which the Potency entry was “inactive”.

On to `CC(=O)C(C)C`, for which the Potency entry is “inactive”.

In the case of `CO[Si](CCCNCCN)(OC)OC`, the Potency result is “inactive”.

`CCn1cc(C(=O)O)c(=O)c2cc3c(cc21)OCO3`: the Potency result is “inactive”.

Consider `CC(C)c1ccc(C(C)C)cc1`, for which the Potency entry is “inactive”.

With `CCCOCC(C)O` (centres undefined), the Potency entry is “inactive”.

As to `CCCCCCCC(=O)O`, the Potency entry is “inactive”.

In the case of `C=C(C)CC(C)(C)C`, the Potency result was “inactive”.

Take `Nc1cccc(N)n1`: the Potency result is “inactive”.

Turning to `NC(N)=S`, the Potency entry is “inactive”.

As to `Cc1ccc(Cl)cc1`, the Potency entry was “inactive”.

Turning to `OCc1ccc(Cl)cc1Cl`, the Potency result was “inactive”.

As to `CCOC(=O)c1ccc(O)cc1`, the Potency result is “inactive”.

With `CCOC(=O)CC(=O)OCC`, the Potency result was “inactive”.

In the case of `OCC(O)CS` (centres undefined), the Potency entry was “inactive”.

Turning to `OCC(CO)(CO)CO`, the Potency result is “inactive”.

Test system in a further assay: not listed separately
Briefly: qHTS assay to identify small molecule agonists of the AP-1 signaling pathway - cell viability counter screen (AID 1159525; calls by dose curve; note: nearly all actives have a fitted effect of over 55% in size). Conditions: ME-180 (cervical carcinoma) AP-1-bla cells viability, ATP luminescence, 5 h; series mostly up to 76.8 µM. The method, boiled down:
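Intracellular ATP by Cell Titer Glo luminescence (30 min, RT) in the same ME-180 AP-1-bla wells after the 5 h compound exposure at 37 °C. Normalised to tetra n-octyl ammonium bromide and DMSO controls.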
Regarding `COCN(COC)c1nc(N(COC)COC)nc(N(COC)COC)n1`, the Potency entry was “inactive”.

For `CC(=O)CC(=O)N(C)C`, the Potency entry is “inactive”.

Regarding `Cc1cc(C)c(O)c(C)c1`, the Potency entry is “inactive”.

On to `Cc1ccc([N+](=O)[O-])cc1N`, for which the Potency result is “inactive”.

For the compound `CC(=O)OC[C@H]1O[C@@](COC(C)=O)(O[C@H]2O[C@H](COC(C)=O)[C@@H](OC(C)=O)[C@H](OC(C)=O)[C@H]2OC(C)=O)[C@@H](OC(C)=O)[C@@H]1OC(C)=O`, the Potency entry was “inactive”.

`Oc1ccc(Cc2ccccc2O)cc1`: the Potency entry is “inactive”.

Take `CC(O)CNCC(C)O` (centres undefined): the Potency entry is “inactive”.

Take `Cc1ccccc1C=O`: the Potency result was “inactive”.

`Cc1ccc(C)c(S(=O)(=O)O)c1`: the Potency entry is “inactive”.

On to `NC(=O)NC(N)=O`, for which the Potency entry is “inactive”.

Take `NC(=O)c1ncn([C@@H]2O[C@H](CO)[C@@H](O)[C@H]2O)n1`: the Potency result was “inactive”.

Regarding `CCCN(CCC)C(=O)SCC`, the Potency entry was “inactive”.

For the compound `Cc1cc(CC(=O)O)n(C)c1C(=O)c1ccc(Cl)cc1`, the Potency entry was “inactive”.

Turning to `CC/C(C)=N/O`, the Potency entry is “inactive”.

Consider `O=C(O)Cc1c[nH]c2ccccc12`, for which the Potency result is “inactive”.

Turning to `OCCOCCOCCOCCOCCO`, the Potency result is “inactive”.

For `Cc1ccc(C(C)C)cc1`, the Potency entry was “inactive”.

`CC(C)=CCC/C(C)=C/C=O`: the Potency result is “inactive”.

With `CC(=O)OC/C=C(\C)CCC=C(C)C`, the Potency result was “inactive”.

With `CCN(CC)CCNC(=O)c1ccc(N)cc1`, the Potency result is “inactive”.

On to `O=C(c1ccccc1)c1ccc(O)c(O)c1O`, for which the Potency entry was “inactive”.

Take `CCCCC(=O)O`: the Potency entry is “inactive”.

On to `C=C1C[C@]23C[C@@]1(O)CC[C@H]2[C@@]12C=C[C@H](O)[C@@](C)(C(=O)O1)[C@H]2[C@@H]3C(=O)O`, for which the Potency result is “inactive”.

In the case of `CC(=O)C(C)C`, the Potency entry was “inactive”.

With `CO[Si](CCCNCCN)(OC)OC`, the Potency result is “inactive”.

On to `CCn1cc(C(=O)O)c(=O)c2cc3c(cc21)OCO3`, for which the Potency result was “inactive”.

For the compound `CC(C)c1ccc(C(C)C)cc1`, the Potency entry was “inactive”.

Take `CCCOCC(C)O` (centres undefined): the Potency entry is “inactive”.

Turning to `CCCCCCCC(=O)O`, the Potency entry is “inactive”.

Regarding `C=C(C)CC(C)(C)C`, the Potency result was “inactive”.

As for `Nc1cccc(N)n1`, the Potency result is “inactive”.

As to `NC(N)=S`, the Potency result is “inactive”.

Turning to `Cc1ccc(Cl)cc1`, the Potency result is “inactive”.

With `OCc1ccc(Cl)cc1Cl`, the Potency entry was “inactive”.

On to `CCOC(=O)c1ccc(O)cc1`, for which the Potency result is “inactive”.

For the compound `CCOC(=O)CC(=O)OCC`, the Potency result was “inactive”.

Consider `OCC(O)CS` (centres undefined), for which the Potency entry is “inactive”.

`OCC(CO)(CO)CO`: the Potency entry is “inactive”.

The values above are taken from PubChem BioAssay (Tox21).
